# Measurements: the supplement of paper PMC10338343
# ± gives the standard deviation.
# Columns and labels:
# [1] = test system: EfPiwi piRISC loaded with piRNA #1 (26 nt); experiment: pre-steady-state target cleavage rate (min^-1); auxiliary factor: 500 nM Ephydatia muelleri Gtsf1; guide: piRNA #1 5'p-UGAGGUAGUAGGUUGUAUAGUAUCCA; higher = faster piRNA-guided slicing of the target
# Outline: (§1)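 For Cleave-'n-Seq, a transcribed, DNA-blocked target RNA library […] met 1 nM active affinity-purified piRISC with one synthetic guide at 33 °C for 0–8 or 0–960 min in HEPES–potassium acetate buffer, with or without 500 nM GTSF1 partner protein. Uncleaved targets were sequenced and normalised to depth and weakly complementary targets, with three trials pooled and k3 capped at 0.0001 min^-1. A burst-and-steady-state fit supplied the pre-steady-state cleavage rate.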
# [2] = test system: MILI (PIWIL2) piRISC loaded with L1MC piRNA (26 nt); experiment: pre-steady-state target cleavage rate (min^-1); guide: L1MC piRNA 5'p-UAACUAAAUACUAUGCAAGCUGUAGG; higher = faster piRNA-guided slicing of the target;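 note: 1 nM active piRISC with 0.1 nM target library at 33 °C single turnover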
# Outline: as §1
# [3] = test system: EfPiwi piRISC loaded with L1MC piRNA (26 nt); experiment: pre-steady-state target cleavage rate (min^-1); auxiliary factor: none (no Gtsf1); guide: L1MC piRNA 5'p-UAACUAAAUACUAUGCAAGCUGUAGG; higher = faster piRNA-guided slicing of the target
# Outline: as §1
# [4] = test system: EfPiwi piRISC loaded with L1MC piRNA (26 nt); experiment: pre-steady-state target cleavage rate (min^-1); auxiliary factor: 500 nM Ephydatia muelleri Gtsf1; guide: L1MC piRNA 5'p-UAACUAAAUACUAUGCAAGCUGUAGG; MIWI and MILI are mouse PIWI proteins and EfPiwi is from a freshwater sponge; tags in brackets are library labels; higher = faster piRNA-guided slicing of the target
# Outline: as §1
# [5] = auxiliary factor: none (no GTSF1)
# [6] = auxiliary factor: 500 nM mouse GTSF1
sequence,measurement,setting,value
GGAGACGAUACUAGUACAACCUACUACCUCA,pre-steady-state target cleavage rate,[1],0.0047 ± 0.0025
GGAGUGGAUACUAUACAACCUAGAUCCUCA,pre-steady-state target cleavage rate,[1],0.00311 ± 0.0016
GGAGACCUUACUAUACAAGCCUACUACCUCA,pre-steady-state target cleavage rate,[1],0.00541 ± 0.0031
GGAGACCUUACUAUACAACACUACUACCUCA,pre-steady-state target cleavage rate,[1],0.0118 ± 0.0053
GGAGAGGAUACUAUACAACUCUACUACCUCA,pre-steady-state target cleavage rate,[1],0.00443 ± 0.0043
GGAGACCUUACUAUACAACAUACUACCUCA,pre-steady-state target cleavage rate,[1],0.00974 ± 0.0063
GGAGAGGAUACUAUACAACACUACUACCUCA,pre-steady-state target cleavage rate,[1],0.00804 ± 0.0043
GGAGUGGAUACUAUACAUACCUACUACCUCA,pre-steady-state target cleavage rate,[1],0.0107 ± 0.0063
GGAGACCUUACUAUACAAGCUACUACCUCA,pre-steady-state target cleavage rate,[1],0.00386 ± 0.002
GGAGACCUAACUAUACAACCUUCUACCUCA,pre-steady-state target cleavage rate,[1],0.00554 ± 0.0031
GGAGUGGAUACUAUACAACCUACAACCUGA,pre-steady-state target cleavage rate,[1],0.00253 ± 0.0013
GGAGUGGAUACUAUACAACCUACUUCGUCA,pre-steady-state target cleavage rate,[1],0.00391 ± 0.0021
GGAGUGGAUACUAUACAACCUAGUACGUCA,pre-steady-state target cleavage rate,[1],0.00381 ± 0.0014
UCCUGGAUGUCGAACGUUACUAUUAAGUUA,pre-steady-state target cleavage rate,[2]; [5],< 0.0001
UCCUGGAUGUCGAACGAGUAGUAUUUAGUUA,pre-steady-state target cleavage rate,[2]; [5],< 0.0001
UCCUGGAUGAGCUUGCAUAGUAAUUAGAAA,pre-steady-state target cleavage rate,[2]; [6],0.00737 ± 0.0053
same,pre-steady-state target cleavage rate,[3],< 0.0001
UCCUGGAUGUCGAACGUUAGUAUCUAGUUA,pre-steady-state target cleavage rate,[3],< 0.0001
same,pre-steady-state target cleavage rate,[4],< 0.0001
UCCUCCUACACGAUGCAUAGUAUUUACAAA,pre-steady-state target cleavage rate,[2]; [6],0.122 ± 0.021
same,pre-steady-state target cleavage rate,[3],< 0.0001
UCCUGGAUCAGCUUGCAUAGUAUUUACGUUA,pre-steady-state target cleavage rate,[2]; [6],0.243 ± 0.027
same,pre-steady-state target cleavage rate,[2]; [5],0.00431 ± 0.0028
same,pre-steady-state target cleavage rate,[3],0.011 ± 0.006
same,pre-steady-state target cleavage rate,[4],0.0133 ± 0.0044
UCCUGGAUCAGCUUGCAUAGUAUAUAGUUA,pre-steady-state target cleavage rate,[2]; [6],0.268 ± 0.017
same,pre-steady-state target cleavage rate,[2]; [5],0.00895 ± 0.0025
same,pre-steady-state target cleavage rate,[3],0.0117 ± 0.0058
same,pre-steady-state target cleavage rate,[4],0.0716 ± 0.02
UCCUGGAUCAGCUUGGAUACUAUUUAGUUA,pre-steady-state target cleavage rate,[2]; [6],0.0383 ± 0.01
same,pre-steady-state target cleavage rate,[3],< 0.0001
UCCUGGAUGUGCUUGCAUAGUAUCUUAGUUA,pre-steady-state target cleavage rate,[2]; [6],0.135 ± 0.019
same,pre-steady-state target cleavage rate,[2]; [5],0.0069 ± 0.0028
same,pre-steady-state target cleavage rate,[3],0.0107 ± 0.0064
UCCUGCUACAGCUUGGAUAGUAUUUACAAA,pre-steady-state target cleavage rate,[3],< 0.0001
same,pre-steady-state target cleavage rate,[4],0.00306 ± 0.0026
UCCUGGUUCUGCUUGCAUAGUAUUUAGUUA,pre-steady-state target cleavage rate,[2]; [6],0.186 ± 0.024
same,pre-steady-state target cleavage rate,[2]; [5],0.00814 ± 0.0033
same,pre-steady-state target cleavage rate,[3],0.00563 ± 0.0047
same,pre-steady-state target cleavage rate,[4],0.0355 ± 0.011
UCCUGGAUCAGCUUGCAUAGUAUCUUAGUUA,pre-steady-state target cleavage rate,[2]; [6],0.234 ± 0.021
same,pre-steady-state target cleavage rate,[2]; [5],0.00648 ± 0.0025
same,pre-steady-state target cleavage rate,[3],0.0132 ± 0.0071
same,pre-steady-state target cleavage rate,[4],0.0248 ± 0.0072
UCCUGGAUGAGCUUGCAUAGUAUGUAGUUA,pre-steady-state target cleavage rate,[2]; [6],0.162 ± 0.033
same,pre-steady-state target cleavage rate,[2]; [5],0.0043 ± 0.003
same,pre-steady-state target cleavage rate,[3],0.00616 ± 0.0049
same,pre-steady-state target cleavage rate,[4],0.0135 ± 0.0044
UCCUGCUACAGCUUGCAUAGAAUUUUCAAA,pre-steady-state target cleavage rate,[2]; [6],0.0169 ± 0.0066
same,pre-steady-state target cleavage rate,[3],< 0.0001
UCCUGGUGACAGCUUGCAUAGUAUUUAGUUA,pre-steady-state target cleavage rate,[2]; [6],0.507 ± 0.044
same,pre-steady-state target cleavage rate,[2]; [5],0.0285 ± 0.0085
same,pre-steady-state target cleavage rate,[3],0.0577 ± 0.023
same,pre-steady-state target cleavage rate,[4],0.0328 ± 0.01
UCCUGGAUGUCGAACCCUAGUAUUUAGUUA,pre-steady-state target cleavage rate,[3],< 0.0001
same,pre-steady-state target cleavage rate,[4],< 0.0001
UCCUGCUACAGCUUGCAUAGUAUUUAGCUA,pre-steady-state target cleavage rate,[3],< 0.0001
same,pre-steady-state target cleavage rate,[4],0.00339 ± 0.0014
UCCUGGAUGUCGUUGAAUAGUAUUUAGUUA,pre-steady-state target cleavage rate,[2]; [6],0.0817 ± 0.015
same,pre-steady-state target cleavage rate,[2]; [5],0.0047 ± 0.0024
same,pre-steady-state target cleavage rate,[3],< 0.0001
UCCUGGAUCUGCUUGCAUAGUAAUUAGUUA,pre-steady-state target cleavage rate,[2]; [6],0.2 ± 0.017
same,pre-steady-state target cleavage rate,[2]; [5],0.00416 ± 0.0027
same,pre-steady-state target cleavage rate,[3],0.0241 ± 0.0099
same,pre-steady-state target cleavage rate,[4],0.0152 ± 0.005
UCCUGCUACAGCUUGGUAAGUAUUUAGAAA,pre-steady-state target cleavage rate,[2]; [6],0.0107 ± 0.0045
same,pre-steady-state target cleavage rate,[3],< 0.0001
UCCUGCUACAGCUUGCAUAUGUAUUUAGUUA,pre-steady-state target cleavage rate,[2]; [6],0.0123 ± 0.0069
same,pre-steady-state target cleavage rate,[3],< 0.0001
same,pre-steady-state target cleavage rate,[4],0.00294 ± 0.0023
UCCUGGAUCAGCUUGCAUAGUAUUUACUUA,pre-steady-state target cleavage rate,[2]; [6],0.0636 ± 0.008
same,pre-steady-state target cleavage rate,[2]; [5],0.00403 ± 0.0024
same,pre-steady-state target cleavage rate,[3],< 0.0001
UCCUGGAUGUCGAUGCAUCGUAUUUAGUUA,pre-steady-state target cleavage rate,[2]; [6],0.0238 ± 0.0073
same,pre-steady-state target cleavage rate,[2]; [5],0.00865 ± 0.0025
same,pre-steady-state target cleavage rate,[3],< 0.0001
UCCUGGAACAGCUUGUAUAGUAUUUAGUUA,pre-steady-state target cleavage rate,[2]; [6],0.323 ± 0.017
same,pre-steady-state target cleavage rate,[2]; [5],0.00685 ± 0.0022
same,pre-steady-state target cleavage rate,[3],0.00519 ± 0.0044
same,pre-steady-state target cleavage rate,[4],0.0686 ± 0.013
UCCUGGAUGUCCAUGCAUAGUAUAUAGUUA,pre-steady-state target cleavage rate,[2]; [6],0.0181 ± 0.0064
same,pre-steady-state target cleavage rate,[2]; [5],0.00373 ± 0.0026
same,pre-steady-state target cleavage rate,[3],< 0.0001
